# Source: PubChem BioAssay (The Scripps Research Institute Molecular Screening Center)
# PLC-gamma1 inh = blocks human PLC-gamma1 enzyme activity | P19174 | purified PLC-gamma1, fluorogenic substrate, fluorescence | inhibition, % at 12.2 µM | 370,000 compounds, 0.84% hits | AID 720700; in the data active = inhibition above about 9.5%
# Target sequence (P19174 whole entry, looked up): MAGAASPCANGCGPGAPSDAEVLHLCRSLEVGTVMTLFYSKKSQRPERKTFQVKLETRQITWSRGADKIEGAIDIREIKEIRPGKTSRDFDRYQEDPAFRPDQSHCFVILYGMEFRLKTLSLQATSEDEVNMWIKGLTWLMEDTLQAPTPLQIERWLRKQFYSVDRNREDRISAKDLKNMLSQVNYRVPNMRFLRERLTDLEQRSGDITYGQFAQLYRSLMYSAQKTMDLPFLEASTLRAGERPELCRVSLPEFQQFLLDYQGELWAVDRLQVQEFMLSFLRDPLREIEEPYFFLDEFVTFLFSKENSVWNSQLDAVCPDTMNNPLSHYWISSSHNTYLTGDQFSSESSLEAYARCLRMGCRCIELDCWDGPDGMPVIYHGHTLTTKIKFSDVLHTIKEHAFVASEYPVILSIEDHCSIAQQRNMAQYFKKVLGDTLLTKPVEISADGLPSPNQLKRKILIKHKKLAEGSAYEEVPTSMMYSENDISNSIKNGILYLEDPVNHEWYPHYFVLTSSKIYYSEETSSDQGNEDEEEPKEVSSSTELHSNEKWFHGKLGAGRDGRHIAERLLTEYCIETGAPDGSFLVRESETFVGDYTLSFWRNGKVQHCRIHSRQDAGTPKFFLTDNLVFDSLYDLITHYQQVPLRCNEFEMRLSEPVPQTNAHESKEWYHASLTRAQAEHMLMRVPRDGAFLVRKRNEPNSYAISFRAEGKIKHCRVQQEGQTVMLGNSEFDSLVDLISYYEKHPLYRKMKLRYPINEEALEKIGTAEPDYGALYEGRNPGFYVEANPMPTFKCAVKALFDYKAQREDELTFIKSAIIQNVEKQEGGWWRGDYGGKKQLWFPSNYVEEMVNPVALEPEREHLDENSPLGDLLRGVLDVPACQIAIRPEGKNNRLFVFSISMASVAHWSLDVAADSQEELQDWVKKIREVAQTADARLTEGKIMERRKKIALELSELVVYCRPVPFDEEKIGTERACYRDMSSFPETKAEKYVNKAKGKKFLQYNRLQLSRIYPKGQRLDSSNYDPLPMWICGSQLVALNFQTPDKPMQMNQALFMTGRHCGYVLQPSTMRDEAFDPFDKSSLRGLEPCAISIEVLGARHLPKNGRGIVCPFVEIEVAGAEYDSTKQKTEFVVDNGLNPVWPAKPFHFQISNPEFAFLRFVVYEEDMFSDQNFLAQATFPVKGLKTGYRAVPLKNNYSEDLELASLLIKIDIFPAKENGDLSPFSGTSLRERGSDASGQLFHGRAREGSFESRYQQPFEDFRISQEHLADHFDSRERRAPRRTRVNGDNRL
# KLK7 zymogen act = activates the human kallikrein-7 zymogen | 370,000 compounds, 0.9% hits | purified proKLK7, EDANS-DABCYL substrate fluorescence; 100% is mature enzyme control, 0% vehicle | AID 652039 | P49862 | activation, % at 7 µM;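 active = activation above the mean of all tested compounds plus 3 SD, computed per campaign excluding outliers beyond control limits, cut at about 13% in these data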
# sPLA2-III inh = Blocks human group III sPLA2 activity; Q9NZ20; QFRET BODIPY PC-A2 liposome hydrolysis, fluorescence; inhibition, % at 12.2 µM; 370,000 compounds, 0.56% hits;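 active = inhibition above mean plus 3 SD of compounds lying within the high and low control bounds, cut at about 19% in these data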;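 note: 0% = median of test compound wells and 100% = no enzyme DMSO wells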
# ADAM10 inh = ADAM10 inhibition, QFRET primary screen | O14672 | recombinant ADAM10, EDANS/DABCYL FRET peptide cleavage, 3 h | inhibition, % at 7 µM | 370,000 compounds, 0.62% hits | AID 720582;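 active = inhibition above a per-campaign cutoff equal to the mean of compounds falling between control-based bounds plus 3 SD, cut at about 20% in these data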;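 note: 0% = DMSO wells while the 100% control is not disclosed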
# ADAM17 inh = inhibits human ADAM17 | P78536 | recombinant ADAM17, EDANS/DABCYL FRET peptide cleavage | inhibition, % at 6.95 µM | 370,000 compounds, 0.83% hits | AID 720648;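 active = inhibition above the mean of compounds lying between control limits plus 3 SD, set per campaign, cut at about 8.5% in these data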;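 note: 0% = DMSO-only wells as the low control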
# PLCb3 inh = PLC-beta3 (human) inhibition, primary screen. Q01970. Purified PLC-beta3, fluorogenic substrate, fluorescence. inhibition, % at 12.2 µM. 370,000 compounds, 0.18% hits; in the data active = inhibition above about 11%;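 note: 0% = median of compound wells on plate and 100% = full blocker control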
# ADAM10 confirm = human ADAM10 inhibition, confirmation; inhibition, % at 6.95 µM; 2,100 compounds, 1% hits; shares compounds with ADAM10 inh; ADAM10 QFRET peptide cleavage, EDANS fluorescence; AID 743208;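 active = inhibition above about 20% chosen separately for each screening run, limit read from the data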;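 note: 0% = DMSO wells and 100% = marimastat wells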
# ADAM17 counter = ADAM17 inhibition, counter-screen for ADAM10 exosite hits | ADAM17 QFRET peptide cleavage, EDANS fluorescence | shares compounds with ADAM10 inh | inhibition, % at 6.95 µM | 2,100 compounds, 0.5% hits;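 active = mean triplicate inhibition above the solvent-only control wells' mean plus 3 SD, cut at about 12% in these data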;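 note: 0% = DMSO wells and 100% = marimastat wells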
# ADAM10 counter = ADAM10 inhibition, counter-screen for ADAM17 exosite hits; 2,900 compounds, 47% hits; AID 743256; shares compounds with ADAM17 inh; recombinant ADAM10, EDANS/DABCYL FRET peptide cleavage, 3 h; inhibition, % at 6.95 µM;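 active = mean inhibition over the triplicate runs exceeds the activity threshold set in the earlier primary screen, cut at about 20% in these data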;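 note: 0% = DMSO wells and 100% = marimastat wells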
# ADAM17 confirm = human ADAM17 inhibition, confirmation. recombinant ADAM17, EDANS/DABCYL QFRET peptide cleavage. shares compounds with ADAM17 inh. AID 743257. 2,900 compounds, 65% hits. inhibition, % at 6.95 µM;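 active = mean inhibition across replicates above the hit cutoff set in the primary screen, cut at about 8.5% in these data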;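 note: 0% = DMSO wells and 100% = marimastat wells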
# Active calls of the source: *; . = no result given. Rows were chosen to be rich in hits. Some 3.4% of all compounds tested hit in one or more screens of this group.
SMILES,PLC-gamma1 inh,KLK7 zymogen act,sPLA2-III inh,ADAM10 inh,ADAM17 inh,PLCb3 inh,ADAM10 confirm,ADAM17 counter,ADAM10 counter,ADAM17 confirm
COc1ccccc1-c1cc(NC=O)c2ncc(-c3cccc(C(F)(F)F)c3)n2c1,-6,0,7,-16,-5,-9,.,.,.,.
COc1cccc(OC(=O)c2ccccc2)c1OC(=O)c1ccccc1,5,-1,5,27*,15*,2,2,2,11,8
C=CC[C@H](CC(=O)N(CCO)Cc1ccccc1)C(=O)N[C@H](COC(=O)[C@@H](CC=C)Cc1ccc(F)cc1)Cc1c[nH]c2ccccc12,7,2,-87,27*,15*,0,8,3,41*,23*
Cc1cc(=O)oc(C)c1C(=O)Nc1cccc2ccccc12,2,0,1,12,-1,4,.,.,.,.
Cc1ccc(Nc2nc(N)c([N+](=O)[O-])c(NCc3ccco3)n2)cc1,3,0,-11,9,3,2,.,.,.,.
CC(=O)Nc1cccc(-c2ccnc3c2CC(C)(C(=O)Nc2cccc(Oc4ccccc4)c2)O3)c1 (configuration not stated),0,0,-32,25*,9.6*,-1,8,3,20*,15*
CCC(NS(=O)(=O)c1ccc(C)cc1)C(=O)N1CCN(c2ccccn2)CC1 (configuration not stated),3,0,-4,80*,-1,3,2,1,.,.
O=S1(=O)c2c(cccc2N2CC[C@@H](O)C2)OCCCN1C1CC1,-1,0,2,-14,-6,0,.,.,.,.
C=CCc1cccc(CNc2nc3ccccc3n2CCC)c1O,8,0,-11,35*,14*,2,6,2,42*,23*
CCOC(=O)c1c(CSc2ccc(C)cc2)oc2ccc(O)cc12,2,0,-47,30*,13*,1,12,4,46*,19*
O=C(NCC1COc2ccccc2O1)c1cccc(S(=O)(=O)N2CCN(c3ccccc3)CC2)c1 (configuration not stated),-1,-2,-10,21*,9.9*,-5,6,2,13,13*
O=C(CN1C(=O)NC(Cc2c[nH]c3ccccc23)C1=O)Nc1cccc(S(=O)(=O)N2CCCCCC2)c1 (configuration not stated),6,0,-123,21*,11*,8,4,1,28*,17*
CCCC[C@H](C(=O)N(C)c1cccc(OC)c1)[C@@H](O)c1ccc(C(C)=O)cc1,2,0,-11,2,1,3,.,.,.,.
CC(=O)Nc1cccc(-c2ccnc3c2CC(C)(C(=O)Nc2cccc(C(F)(F)F)c2)O3)c1 (configuration not stated),3,0,-48,21*,8.7*,4,8,2,18,10*
CCCCCCCCCCSc1n[nH]c(N)n1,7,0,-37,45*,19*,7,2,1,18,10*
COc1cccc(C(=O)NNC(=O)C(=O)Nc2ccc(C)c(Cl)c2)c1,-7,0,8,65*,6,-13,33*,1,.,.
O=C(C(=Cc1ccc(F)cc1)c1ccccc1)c1ccc(O)cc1,-1,0,-39,24*,9.6*,1,4,1,27*,11*
Cc1cccc(OCCNC(=O)c2cccc(Oc3ccc(C(F)(F)F)cc3[N+](=O)[O-])c2)c1,-1,0,-13,32*,14*,-3,11,4,34*,18*
COc1cc(NC(=O)CSc2nc3[nH]ncc3c(=O)n2-c2ccc(Cl)cc2)cc(OC)c1,6,0,-14,31*,12*,-2,3,1,26*,13*
Cn1c(C(=O)NCCCN2CCOCC2)cc2c(=O)n(C)c3ccccc3c21,-7,-1,3,-49,-10,-8,.,.,.,.
COC(=O)[C@]12CCCCC=C1N(Cc1ccc(OC)cc1)C(=O)[C@@H]2CC(=O)N1CCOCC1,0,0,3,-1,1,0,.,.,.,.
Cc1ccccc1C(=O)NNC(=S)Nc1cccc(C(F)(F)F)c1,6,0,24*,25*,8.7*,5,4,1,.,.
O=C1CCN(Cc2ccccc2)CCN1[C@H](CO)c1ccccc1,2,1,2,5,-2,2,.,.,.,.
Cn1cccc1CC(=O)NN=C/C=C\c1ccco1,-11,0,14,-17,1,-9,.,.,.,.
Cc1ccccc1CN1CCCCC(NC(=O)C2CCC2)C1=O (configuration not stated),7,0,3,1,3,4,.,.,.,.
CCOC(=O)CCCNC(=O)COC(=O)c1cc(C)cc(C)c1,-2,0,-6,5,-2,2,.,.,.,.
CCOc1cc(C2C3=C(CCCC3=O)Nc3nc(C(=O)OC)nn32)ccc1OC (configuration not stated),6,2,9,6,-2,3,.,.,.,.
